M1 PAM: positive allosteric modulators of human M1 muscarinic receptor | AID 588819 | activation, % at 3 µM | 360,000 tested, 0.088% active | CHO-K1 hM1, Fluo-8 calcium fluorescence, ACh EC20; 0% = ACh EC20, 100% = maximal ACh | P11229; in the data active = activation above about 19%, passing the limit was not always enough
Target sequence (P11229 whole entry, looked up): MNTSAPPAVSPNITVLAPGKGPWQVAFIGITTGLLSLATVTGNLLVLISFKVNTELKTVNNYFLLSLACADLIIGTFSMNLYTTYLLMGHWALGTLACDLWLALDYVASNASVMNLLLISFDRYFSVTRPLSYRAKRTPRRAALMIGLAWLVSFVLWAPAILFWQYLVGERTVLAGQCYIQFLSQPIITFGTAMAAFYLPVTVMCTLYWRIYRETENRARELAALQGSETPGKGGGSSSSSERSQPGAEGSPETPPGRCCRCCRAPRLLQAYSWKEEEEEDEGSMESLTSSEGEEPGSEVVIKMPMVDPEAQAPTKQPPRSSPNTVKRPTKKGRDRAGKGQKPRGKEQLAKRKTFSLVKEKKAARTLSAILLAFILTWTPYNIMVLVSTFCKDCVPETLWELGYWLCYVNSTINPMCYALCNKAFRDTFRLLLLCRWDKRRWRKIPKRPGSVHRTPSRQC
CHO-K1 Ca PAM: M1 PAM counterscreen hit in parental CHO-K1 cells | ATP EC20, Fluo-8 calcium fluorescence; 0% at ATP EC20, 100% at ATP max | activation, % at 3 µM | 360,000 tested, 0.02% active;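 active = activation above the run cutoff, the mean activation of all test compounds plus 3 SD, cut at about 40% in these data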;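 also: peak over basal fluorescence ratio in a 140 s read after ATP addition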
M1 antag: blocks human M1 muscarinic receptor | 360,000 tested, 1.3% active | P11229 | inhibition, % at 3 µM | AID 588852 | CHO-K1 hM1, Fluo-8 calcium fluorescence, ACh EC80 antagonist;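 active = percent inhibition above its own plate's cutoff, namely the mean of that plate's compound wells plus 3 SD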;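 also: peak over basal fluorescence ratio during 140 s after agonist addition; 0% = ACh EC80 plus DMSO and 100% = DMSO alone without agonist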
CHO-K1 Ca antag: counter-screen for M1 antagonists: effect in parental CHO-K1 cells | ATP-induced calcium, Fluo-8 fluorescence | inhibition, % at 3 µM | 360,000 tested, 0.6% active | AID 602250;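 active = inhibition above a per-plate cutoff, the plate's mean sample inhibition plus 3 SD, cut at about 24% in these data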;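 also: 0% = DMSO plus EC80 ATP and 100% = DMSO alone without ATP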
CHRM1 agonist: activates human CHRM1 receptor. AID 588814. CHO-K1 hM1, Fluo-8 calcium fluorescence, agonist mode; 0% DMSO, 100% acetylcholine EC100. 360,000 tested, 0.33% active. activation, % at 3 µM;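 active = activation above the run's mean compound activation plus 3 SD, cut at about 16% in these data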;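 also: peak over basal fluorescence ratio within a 140 s kinetic read after compound addition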
M1 ag parental: counter-screen for M1 agonists: effect in parental CHO-K1 cells; activation, % at 3 µM; 360,000 tested, 0.48% active; Fluo-8 calcium fluorescence; scaled to maximal ATP response, vehicle zero; in the data active = activation above about 15%;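 also: untransfected CHO-K1 host cells lacking M1 receptor as counterscreen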
* marks the source's active call; other numbers are inactive results. This is a sample that favours compounds with a hit; in the whole collection about 2.4% have one here.

SMILES	M1 PAM	CHO-K1 Ca PAM	M1 antag	CHO-K1 Ca antag	CHRM1 agonist	M1 ag parental
COc1cc(-c2cc(C(=O)N(C)Cc3ccccc3)c3ccccc3n2)cc(OC)c1OC	-11	-2	22*	6	-5	5
CC(Oc1ccccc1)C(=O)OCC(=O)Nc1sccc1C(N)=O (stereo not given)	-20	-22	40*	21	1	15
CCCc1ccc(C(=O)NNc2ccccc2F)cc1	2	13	-11	-6	-3	1
COc1ccc2c(c1)sc(N)[n+]2Cc1cc(C)cc2cccnc12	-23	9	65*	3	-7	4
Cc1ccccc1S(=O)(=O)N1C[C@H]2CON(C)[C@H]2C[C@H]1c1cccc(-c2ccccc2)c1	8	34	-20	-17	-5	1
COc1ccc(NC(=S)NCc2ccco2)cc1	5	18	-6	-17	-4	0
O=C(NCCc1c[nH]c2ccccc12)C(=O)NCC(c1ccco1)N1CCN(c2ccccc2F)CC1 (stereo not given)	5	8	-4	1	-4	0
O=C(Nc1ccccc1C(F)(F)F)C(O)(c1ccccc1)C1CCCCC1 (stereo not given)	-12	-9	7	-9	-9	0
CCOC(=O)C1CCCN(C/C(O)=C(\C#N)c2nc(-c3ccccc3)cs2)C1 (stereo not given)	-24	25	22	-23	56*	2
COc1cc(/C=C2\S/C(=N/S(=O)(=O)c3ccc(C)cc3)NC2=O)c([N+](=O)[O-])cc1OC	6	9	-4	1	1	2
O=C1c2cc(Cl)ccc2-c2c(O)cc(Cl)cc21	-15	12	36*	-3	8	8
CCOC(=O)C1(CCCc2ccccc2)CCN(C(=O)CSC)CC1	3	4	-10	-13	-2	2
CC1CCCCC1Nc1ncnc2sccc12 (stereo not given)	9	-30	1	22	9	6
CNc1nc(SCc2ccc(C)cc2)nc2c1CCCC2	-4	13	7	-1	-4	1
CCOc1ccc(-c2cc(C(=O)N/N=C/c3cccnc3)c3ccccc3n2)cc1	-4	-1	-5	13	7	24*
Nc1nc2c(nc(SCc3ccccc3Br)n2[C@@H]2O[C@H](CO)[C@@H](O)[C@H]2O)c(=O)[nH]1	9	0	-13	-2	-2	0
CC(=O)Nc1ccc(C(=O)NC2CCSc3ccccc32)cc1 (stereo not given)	8	20	-13	-11	-6	2
COc1cc(C2=NOC(C(=O)Nc3ccc4c(c3)OCO4)C2)cc(OC)c1OC (stereo not given)	-3	-7	2	4	4	18*
COc1ccc(-n2c(C)cc(C(=O)COC(=O)Cn3cnc4ccccc43)c2C)cc1	-12	2	20*	33*	2	9
O=C(CNC(=O)c1nc[nH]c1C(=O)NCc1ccccc1)OCc1ccccc1	-19	12	38*	-5	-3	7
CCC(Sc1nncn1C)C(=O)Nc1nnc(-c2ccccc2Cl)s1 (stereo not given)	4	14	-12	-6	-8	0
NC(=O)c1ccsc1NC(=O)COC(=O)CSc1ccc(Cl)cc1	-19	-15	25	24*	-1	9
COc1ccccc1N(C)S(=O)(=O)c1ccc(C(=O)N2CCCc3ccccc32)cc1	-12	5	15	4	-3	16*
CSc1ccccc1OCc1cc(C(=O)N2CCC(Oc3cccnc3)CC2)no1	-19	6	39*	0	-1	12
Cc1ccc(S(=O)(=O)Nc2cccc(C(=O)NCC(c3ccco3)N(C)C)c2)cc1F (stereo not given)	-25	12	43*	-6	-7	2
SMILES	M1 PAM	CHO-K1 Ca PAM	M1 antag	CHO-K1 Ca antag	CHRM1 agonist	M1 ag parental
CCOC(=O)C1(CCCc2ccccc2)CCN(Cc2nccn2CC)CC1	-29	-12	48*	18	-10	3
COc1ccccc1OCC(=O)NNC(=O)C1CCN(c2ncnc3sc(C)c(C)c23)CC1	-12	0	12	-12	-3	8
COc1cc(OC)cc(C(=O)NCC(=O)NC(C)c2ccccc2)c1 (stereo not given)	6	-7	75*	8	1	0
O=C(Nc1ccc(Oc2ccccc2)cc1)c1csc([C@@H]2O[C@H](CO)[C@@H](O)[C@H]2O)n1	-14	4	34*	2	1	6
O=C1/C(=C/c2ccccn2)SC(=S)N1N1CCOCC1	2	4	-1	-7	-2	0
Cc1ccc2c(c1)C(=O)N1[C@H]3c4cc(Cl)ccc4OC[C@@H]3[C@H](c3ccccc3)[C@]1(C)C(=O)N2	-4	-4	-3	-8	-2	0
O=C1CC(=C(c2ccccc2)c2ccccc2)C(=O)N1CCCCN1CCN(c2ccccc2)CC1	-22	15	73*	-13	-5	0
Cc1cc(Br)cn2c(Cc3cccc(F)c3)c(C3CCCCC3)nc12	-3	6	-20	0	0	6
CC(C)Cn1c(-c2csc3c2CCCC3)n[nH]c1=S	-34	-15	44*	15	-15	0
Cc1ccc(/C=N/NC(=O)c2nnn(-c3nonc3N)c2-c2ccc3c(c2)OCO3)s1	1	19	-1	-13	25*	22*
COc1cccc(NC(=O)CSc2nnc(-c3ccoc3C)n2CC2CCCO2)c1 (stereo not given)	2	4	0	-3	-3	0
O=C1c2cccc3c(O)ccc(c23)C(=O)N1c1ccc(Cl)cc1	-30	-20	45*	7	78*	18*
Cc1ccc(NC(=O)CN(C)C(=O)c2cc3ccccc3o2)cc1	-8	-15	9	22	-5	0
OC(CC#CCN1CCCC1)(c1ccccc1)c1ccccc1	-25	13	100*	-1	-6	1
N#Cc1ccsc1NC(=O)CN1C(=O)NC2(CCCCC2)C1=O	2	0	-2	2	-2	0
COc1ccccc1C(=O)NC(=O)CSc1nnc(C)s1	9	-4	-10	55*	-2	0
O=C(Cn1cc(Cl)ccc1=O)c1ccc(Cl)cc1	4	-16	-3	24*	-4	-1
O=c1sc2ccccc2c(N2CCCC2)c1[N+](=O)[O-]	8	4	-8	1	3	0
O=C(O)c1cccc(Nc2nc(-c3ccc([N+](=O)[O-])cc3)nc3ccccc23)c1	2	7	-9	-7	-2	2
CC(C)C(NS(=O)(=O)c1cccs1)C(=O)NCc1ccc2c(c1)OCO2 (stereo not given)	0	-4	4	7	-2	0
C[C@H](CO)N1C[C@H](C)[C@@H](CN(C)S(C)(=O)=O)Oc2ccc(NC(=O)CCN3CCOCC3)cc2C1=O	5	12	-9	-13	-2	0
O=C(CSCc1ccc(Cl)cc1)Nc1ccc(O)cc1C(=O)O	8	-12	-16	-6	4	0

Source: PubChem
